# HT1080NT lethal: kills 2HG-producing HT-1080-NT fibrosarcoma cells; HT-1080-NT fibrosarcoma viability, CellTiter-Glo ATP luminescence, 48 h; Potency, µM (top dose mostly 46.1 µM), inactives show at the top dose activity, negative = less viability, usual class: cytotoxic; 360,000 compounds, 1.6% hits;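 further: NT is the 2HG producing partner of a matched IDH1 knockdown line; potency means the concentration at half of the fitted maximal effect; 0% = DMSO-treated cells and -100% = media-only wells without cells; nearly all actives have a fitted effect of over 55% in size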
#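 Toxicity toward the 2HG-producing NT line was scored as %Activity, normalised to DMSO and no-cell wells, from CellTiter-Glo luminescence after 48 hours' treatment.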
# IL-1B inflam inh: blocks inflammasome-driven IL-1 beta release; THP-1 LPS/ATP IL-1B secretion, AlphaLISA, 16 h; active compounds read low; activity change, % at 57.5 µM; 360,000 compounds, 4.7% hits; in the data active means activity change below about -50%; inconclusive means mostly about -30% to -49%
#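 Secreted IL-1B measured by AlphaLISA bead assay after 16 h compound exposure of THP-1 cells; compounds (final up to 57.5 uM) added 1 h before LPS (250 ng/mL) and ATP (1.25 mM) stimulation; lower signal means less secretion.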
# HT1080 IDH1KD tx: HT-1080 IDH1 knockdown cell toxicity (counter line). HT-1080 IDH1 knockdown viability, ATP luminescence, 48 h. Potency, µM (doses to about 46.1 µM), inactives show at the top dose activity, negative = toxicity, actives largely listed as cytotoxic. 360,000 compounds, 2% hits;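 further: potency means the concentration at half of the fitted maximal effect; 0% = DMSO wells and -100% = cell-free medium wells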
#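 IDH1KD HT-1080 cells, 750/well, RPMI + 5% FBS; compound pinned after 2 h settling; 48 h, 37 °C; CellTiter-Glo luminescence; % activity normalised to DMSO and no-cell wells; curves fitted, classed by r2 and efficacy.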
# TDP1 cell noCPT: qHTS for Inhibitors of human tyrosyl-DNA phosphodiesterase 1 (TDP1): qHTS in cells in absence of CPT; DT40 Tdp1-/- hTDP1 cells, no CPT, ATP luminescence, 48 h; Potency, µM (doses to about 46.2 µM), without a hit: at the highest dose activity change, negative = growth inhibition, hits mostly inhibitors; 420,000 compounds, 15% hits; further: potency means the concentration at half of the fitted maximal effect; nearly all actives have a fitted effect of over 55% in size
#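 Cells were dispensed at 400 per well, compounds added by pin tool, plates incubated ≥48 hr at 37 °C, then CellTiter-Glo added for 30 min at room temperature before luminescence reading. Line: DT40 Tdp1-/- complemented with hTDP1; camptothecin omitted.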
# TDP1 cell CPT: DT40-hTDP1 cell growth loss with CPT; chicken DT40 Tdp1-/-;hTDP1 cells + 20 nM CPT, ATP luminescence, 48 h; Potency, µM (titrated, usually from 46.2 µM), for the others: at the highest dose activity change, negative = growth inhibition, actives largely listed as inhibitors; 420,000 compounds, 12% hits; further: potency means the concentration at half of the fitted maximal effect; nearly all actives have a fitted effect of over 55% in size
#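 Cell growth measured by CellTiter-Glo luminescence after a minimum 48 h, 37 C compound exposure with 20 nM CPT in Tdp1-knockout DT40 cells stably expressing hTDP1, seeded 400/well; qHTS titration format.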
# ELG1 repair inh: ELG1-dependent DNA repair inhibition; HEK293T ELG1-luciferase reporter, luminescence, 16 h; DNA damage induced by 5-fluorouridine; Potency, µM (titrated, usually from 46.1 µM), without a hit: at the top dose activity change, negative = inhibition, most hits filed as inhibitors; 330,000 compounds, 2.3% hits; AID 504467; further: potency means the concentration at half of the fitted maximal effect; nearly all actives have a fitted effect of over 55% in size
#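 Step one: seed 2,000 cells per well. Step two: pin-transfer compound or DMSO alongside 5-fluorouridine. Step three: incubate 16 hr, 37 °C, 5% CO2. Step four: add ONE-Glo, wait 30 min, read luminescence.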
# * hit, by the source's call; ? = inconclusive; . = not tested or not shown; [ ] = remark or other dose. Sampled rows, rich in hits. Any-hit rate of the full collection: about 19%. Unless noted, the call rests on the fitted dose curve; in most records, active means well fitted curve in the direction sought with a large enough effect; inconclusive means small, poorly fitted or top-dose-only effect, or another doubt; inactive means no such curve, though single readings can be large; an effect the other way counts as inactive or inconclusive. Unless noted, on the % scale 0 is the no-effect control and ±100 the full control effect.
SMILES,HT1080NT lethal,IL-1B inflam inh,HT1080 IDH1KD tx,TDP1 cell noCPT,TDP1 cell CPT,ELG1 repair inh
CCOc1ccc(CCNC(=O)CCc2nnc3ccc(N4CCCCC4)nn23)cc1OCC,8%,2,-5%,12µM*,?,?
CCN(CC(=O)Nc1ccc(NC(C)=O)cc1)C(=O)c1ccccc1SCC(=O)N1CCCC1,-3%,0,1%,-7%,-21%,-21%
N#Cc1c(N)n(CCc2ccc(F)cc2)c2nc3ccccc3nc12,-20%,-57*,-14%,?,?,-5%
COc1ccc(-c2noc(N3CCC(C(=O)Nc4ccc(F)cc4F)CC3)n2)cc1,0%,15,-1%,-19%,?,-14%
Cc1ccc(NCCCn2cnc3c(OCc4ccccc4)ncnc32)cc1C,-21%,-4,-27%,?,?,.
COc1ccc(-c2cn[nH]c2-c2ccc(OCc3ccc(F)cc3)cc2O)cc1OC,-28%,-88*,18µM*,23µM*,21µM*,?
COc1cc2ccccc2cc1C(=O)OCc1nc2ccsc2c(=O)[nH]1,6%,-26,10%,?,5.8µM*,-9%
CCC(C)Sc1ccc([C@H]2N[C@@](C)(C(=O)OC)[C@H]3C(=O)N(CC)C(=O)[C@@H]23)cc1 (some centres undefined),5%,18,12%,18µM*,16µM*,20%
COc1ccccc1CN(Cc1nc2ccccc2c(=O)[nH]1)C(=O)Nc1ccc(C)cc1,0%,-4,-23%,?,?,?
Cc1cccc(-c2nc3cc(NC(=O)Cc4ccc(Cl)cc4)ccc3o2)c1,.,.,.,10µM*,16µM*,.
COc1ccccc1N(CC(=O)N/N=C/c1c(O)ccc2ccccc12)S(C)(=O)=O,?,-7,?,5.8µM*,5.2µM*,-16%
Cc1ccc(Cl)cc1N1CCN(C(=O)CN(C2CCCCC2)S(C)(=O)=O)CC1,-7%,?,21µM*,8.2µM*,15µM*,18µM*
CCC(C)NC(=O)c1sc2nc3n(c(=O)c2c1C)CCC3 (centres undefined),.,.,.,-8%,1%,.
COc1ccc(C=C(NC(=O)c2ccccc2)C(=O)O)cc1OC,8%,22,?,1%,-4%,.
Cc1cc(N/N=C/c2ccc([N+](=O)[O-])o2)nc2ccccc12,-12%,-25,-14%,18µM*,18µM*,-25%
Cc1ccc(NC(=O)c2ccc(F)c(S(=O)(=O)N3CCOCC3)c2)cc1F,?,?,?,?,?,-13%
O=P(OC1CCCCC1)(OC1CCCCC1)C(Nc1ccccc1)c1cccnc1 (centres undefined),-19%,-72*,-21%,15µM*,?,?
CC[C@@H]1C/C=C\Cc2ccccc2[C@H](C(=O)C[C@H](O)CC(C)=O)OC1=O,9%,2,8%,4%,1%,-4%
N#Cc1csc(CCNC(=O)c2ccccc2)n1,11%,-29,13%,1%,6%,.
CCOC(CNc1ncnc2c1cnn2C)OCC,?,5,8%,-19%,-1%,14%
CC(C)(C)CC(=O)Nc1nnc(SCC(=O)Nc2ccccc2F)s1,4%,10,1%,?,?,?
CCN(CC)CCNC(=O)C(=O)NCC(c1cccnc1)N1CCN(c2ccc(F)cc2)CC1 (centres undefined),.,.,.,?,-8%,.
COc1ccccc1/C=C/CN1CCCC(CCC(=O)NCc2ccccc2F)C1 (centres undefined),?,?,-20%,21µM*,18µM*,-3%
O=C(Cc1cccc(NC(=O)C2CCCN(C(=O)C3CCCC3)C2)c1)Nc1ccc(C(=O)N2CCCCC2)cc1 (centres undefined),1%,23,-1%,?,?,.
O=S(=O)(NCC(c1cccs1)S(=O)(=O)c1ccccc1)c1ccccc1 (centres undefined),.,.,.,1.8µM*,1.2µM*,.
SMILES,HT1080NT lethal,IL-1B inflam inh,HT1080 IDH1KD tx,TDP1 cell noCPT,TDP1 cell CPT,ELG1 repair inh
COc1ccc2c(c1)c(CC(=O)Nc1cccc(F)c1C)c(C)n2C(=O)c1ccc(Cl)cc1,.,.,.,2%,5%,.
COc1ccc(C(=O)CCc2ccccc2)c(O)c1,?,-24,5%,-11%,22%,.
CCOC(=O)C[C@H]1c2ccccc2S(=O)(=O)N1Cc1ccc(Cl)cc1,0%,14,4%,18µM*,11µM*,.
Cc1ccccc1-c1nc(SCC(=O)NCC2CCCO2)c2c(=O)n(C)c(=O)n(C)c2n1 (centres undefined),.,.,.,-5%,-9%,.
c1nc(NCC2(N3CCOCC3)CCCCC2)c2ccsc2n1,2%,3,2%,18µM*,12µM*,?
CN(C)c1ccnc2sc3c(SCc4ccc(Cl)cc4)ncnc3c12,17%,25,19%,13µM*,16µM*,-13%
COc1ccccc1NC(=O)NCCN1CCCCC1,10%,4,8%,6%,-1%,-2%
Cc1ccc(S(=O)(=O)N2CCN(C(=O)COC(=O)C3(C)CC3(Cl)Cl)CC2)c(C)c1 (centres undefined),-5%[9.24 µM],-1,1%,?,23µM*,?
CCc1c(CN2CCN(c3ccccc3F)CC2)csc1C,.,.,.,21µM*,?,.
CC1CCc2c(c3ccccc3n2C(=O)CCl)C1 (centres undefined),-18%,-60*,-12%,?,?,?
Cc1c(CNCCCc2ccccc2)c(C(=O)O)c(C)n1Cc1ccccc1,3%,5,-2%,2%,-20%,?
O=C(C=C=Nc1ccccc1)C(=O)N=C=Cc1ccccc1,6.5µM*,-101*,3.7µM*,4.6µM*,1.8µM*,4%
COc1ccc(Cl)cc1NC(=O)CN(C)C(=O)c1ccc(N2CCCCCC2)c([N+](=O)[O-])c1,-1%,-6,-17%,23µM*,16µM*,?
CSc1ccc(CN(C)CC(=O)Nc2c(F)cccc2F)cc1,-4%,22,-1%,?,21µM*,?
COc1ccc(/C=C/C(=O)NCC(=O)N/N=C/c2cc(Br)ccc2OCc2ccccc2)cc1,?,33,-15%[9.24 µM],?,?,?

# Bioassay records from PubChem BioAssay.
